In paper PMC5540273 (PLoS ONE, 2017):

What was measured:
PIK4CB = system: T1, PIK4CB
T1 construct: gene PI4KB
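Further: kd values determined as follow-up on hits from a single-replicate KINOMEscan panel screen.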

Compound: O=C(NCCNc1ccnc(Nc2ccc(F)cc2)n1)Nc1ccccc1F [GSK1379880]
- Kd (PLK1): > 10000 nM

Compound: COc1ccc(S(=O)(=O)NC2CCN(c3cc(C)nc(Nc4cccc(C#N)c4)n3)CC2)cc1.O=C(O)C(F)(F)F [GSK1653539]
- Kd (PIK3CB): > 10000 nM

Compound: NS(=O)(=O)c1cccc(-c2ccc3ncc(N4CCOCC4)nc3c2)c1 [GSK1535721]
- Kd (PIK4CB): 860 nM

Compound: Cc1cccc(-c2nc(Nc3ccc4ncsc4c3)c3ccccc3n2)n1 [GW867588]
- Kd (PRKD1): 16 nM
- Kd (PRKD2): 22 nM

Compound: O=c1cc(N2CCOCC2)nc2n(Cc3cccc(C(F)(F)F)c3)ccn12 [GSK2297543]
- Kd (PIK3CB): 140 nM

Compound: COc1ccc(COc2cc(-n3cnc4ccccc43)sc2C(N)=O)cc1 [GSK1024304]
- Kd (PIK3CB): > 10000 nM
- Kd (PLK1): 37 nM
- Kd (PLK2): 250 nM
- Kd (PLK3): 380 nM
- Kd (RIOK2): 76 nM

Compound: Cc1ccc(NC(=O)c2ccnc(N3CCN(C)CC3)c2)cc1-c1ccc(C(=O)NCC2CC2)cc1 [GW775604]
- Kd (PDGFRB): 300 nM

Compound: N#Cc1c(N2CCOCC2)sc(-c2ccn[nH]2)c1-c1ccc(Cl)cc1
- Kd (PIK3CA): 32 nM
- Kd (PIK3CB): 750 nM

Compound: NS(=O)(=O)c1cccc(-c2ccc3nccc(-c4cccc(S(N)(=O)=O)c4)c3c2)c1 [GW867253]
- Kd (PIK3CG): 81 nM
- Kd (PIK4CB): 32 nM

Compound: c1ccc(-c2cc(-c3c[nH]nc3-c3ccccn3)ccn2)cc1 [GW576604]
- Kd (RIPK2): 7600 nM

Compound: C[C@@H](Oc1cc(-n2cnc3ccc(NC(=O)NC(C)(C)C)cc32)sc1C(N)=O)c1ccccc1Cl [GSK346294]
- Kd (PLK1): 7.3 nM
- Kd (PLK2): 77 nM
- Kd (PLK3): 150 nM

Compound: Cc1nnc(-c2ccc3occ(-c4ccc(C(C)O)cc4)c3c2)o1 (stereo not drawn)
- Kd (PIM2): 940 nM
- Kd (RAF1): > 10000 nM

Compound: [2H]C([2H])(c1cccc(C(F)(F)F)c1C)n1ccn2c(=O)nc(N3CCOCC3)cc12 [GSK2336394]
- Kd (PIK3CB): 51 nM

Compound: Fc1ccc(-c2ncn(CCCN3CCOCC3)c2-c2ccccn2)cc1 [SB-211742]
- Kd (PRKCI): > 10000 nM

Compound: O=C1Cc2cc(Nc3nc(NCc4cccc(S(=O)(=O)C(F)(F)F)c4)ncc3C(F)(F)F)ccc2N1
- Kd (PAK4): > 10000 nM
- Kd (PIM1): > 10000 nM

Compound: Cc1cccc(Cn2ccn3c(=O)cc(N4CCOCC4)nc23)c1 [GSK2297542]
- Kd (PIK3CB): 23 nM

Compound: Cc1c(Cn2c(C)nn3c(=O)cc(N4CCOC(C)C4)nc23)cccc1C(F)(F)F (stereo not drawn) [GSK2344444]
- Kd (PIK3CB): 0.67 nM
- Kd (PIK3CD): 80 nM

Compound: O=C(Nc1n[nH]c2cc(-c3cccc(F)c3)ccc12)C1CC1 [SB-735464]
- Kd (NLK): 87 nM

Compound: O=c1cc(N2CCOCC2)nc2n(Cc3cccc(Cl)c3Cl)c(C3CC3)nn12 [GSK2358994]
- Kd (PIK3CB): 0.94 nM
- Kd (PIK3CD): 820 nM

Compound: Cc1nnc(-c2ccc3ncc(-c4ccc(S(C)=O)cc4)n3c2)o1 (stereo not drawn)
- Kd (PDGFRB): 490 nM

Compound: Cc1cn2c(=O)cc(N3CCOCC3)nc2n1Cc1cccc(Cl)c1Cl [GSK2334006]
- Kd (PIK3CB): 2.4 nM
- Kd (PIK3CD): 120 nM

Compound: O=c1cc(N2CCOCC2)nc2n(Cc3cccc4ccccc34)ccn12 [GSK2333389]
- Kd (PIK3CB): 2.9 nM
- Kd (PIK3CD): 150 nM
- Kd (RET): > 10000 nM

Compound: O=c1cc(N2CCOCC2)nc2n(Cc3cccc(F)c3)ccn12 [GSK2297430]
- Kd (PIK3CB): 55 nM
